# UDG counter: Primary qHTS assay for inhibitors of Activation Induced Cytidine Deaminase (AID): UDG Counterscreen signal; Uracil-DNA glycosylase; FRET deamination/UDG coupled assay, UDG read, 4 h; Potency, µM (titrated, usually from 115 µM), without a hit: at the highest dose activity change, negative = inhibition, most hits filed as inhibitors; 0.14% of 91,000 active; also: nearly all actives have a fitted effect of over 65% in size
# AID inhibitor: Primary qHTS assay for inhibitors of Activation Induced Cytidine Deaminase (AID): AID signal; AID deamination FRET fluorescence, UDG-coupled, 4 h; Single-stranded DNA cytosine deaminase (Homo sapiens), Q9GZX7; 0.32% of 91,000 active; Potency, µM (top dose mostly 115 µM), most hits filed as inhibitors; also: nearly all actives have a fitted effect of over 25% in size
# Target sequence (Q9GZX7 whole entry, looked up): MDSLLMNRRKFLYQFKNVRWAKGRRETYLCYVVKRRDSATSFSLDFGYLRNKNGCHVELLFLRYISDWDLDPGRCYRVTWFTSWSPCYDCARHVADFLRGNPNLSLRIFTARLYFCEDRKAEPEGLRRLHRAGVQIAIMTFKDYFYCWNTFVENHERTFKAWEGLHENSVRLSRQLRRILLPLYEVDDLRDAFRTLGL
# An asterisk follows results filed as active; i = inactive; ? = inconclusive; [ ] = dose if it differs, or a comment. In the library only some 0.4% were active in any assay of this set; here they are far more common. Calls follow the shape of the dose curve; as a rule, active = well fitted curve in the direction sought with a large enough effect; inconclusive = small, poorly fitted or top-dose-only effect, or another doubt; inactive = no such curve, though single readings can be large; an effect the other way counts as inactive or inconclusive. % is scaled to controls: 0 for no effect and ±100 for the full control effect; potency is read from the fitted curve at half-maximal effect.
SMILES,UDG counter,AID inhibitor
Nc1c(S(=O)(=O)O)cc(Nc2ccc(Nc3nc(Cl)nc(Nc4ccc(S(=O)(=O)O)cc4)n3)c(S(=O)(=O)O)c2)c2c1C(=O)c1ccccc1C2=O,-19.2%,22.4µM*
Cc1cc(C(=O)OC(C)C(=O)Nc2ccc(Cl)cc2F)c(C)o1 (centres undefined),0.5%,i
CCn1nc(C(=O)Nc2ccc3nc(SC)sc3c2)c2ccccc2c1=O,1.3%,i
COc1ccc(-c2nc(C)c(CCNC(=O)c3cccs3)s2)cc1OC,-9.0%,i
COc1cccc(-c2nn(C)c3sc(C(=O)N4CCN(c5cccc(C)c5)C(C)C4)cc23)c1 (centres undefined),?,39.8µM*
CCc1ccc(C(=O)c2cn(CC(=O)Nc3ccc(F)c(F)c3)c3cc(OC)c(OC)cc3c2=O)cc1,-16.8%,i
CC(CC(=O)C(C#N)C(=O)Nc1ccccc1F)c1ccc(F)cc1 (centres undefined),-5.3%,i
CCc1cccc(C)c1Nc1c(-c2cccs2)nc2ncccn12,6.0%,?
COc1ccc(N(C(=O)c2cccc(C)c2)S(=O)(=O)c2ccc(Cl)cc2)cc1,?,i
CCCCN(Cc1ccccc1)c1ccc(NS(=O)(=O)c2ccc(CC)cc2)cc1C(=O)O,-1.7%,i
Cc1ccc(C)c(-c2csc(Nc3ccc(S(=O)(=O)Nc4nc(C)cc(C)n4)cc3)n2)c1,89.1µM*,?
COc1cc(CN2CCC(C(O)(c3ccccc3)c3ccccc3)CC2)ccc1OCc1ccccc1,-15.8%,i
CCOC(=O)C1=C(C)NC(=O)NC1c1cn(-c2ccccc2)nc1-c1ccc(OC(C)C)cc1 (centres undefined),-3.9%,28.2µM*
COC(=O)CSc1nc2c(c(-c3cccs3)c1C#N)CCCC2,-6.2%,i
Fc1ccc(Sc2ccncc2)cc1,-6.8%,i
CCOC(=O)N1CCc2c(sc(NCc3cccc(F)c3)c2C(=O)Nc2ccc(OC)cc2)C1,?,i
COc1cccc2cc(C(=O)Nc3ccccc3Oc3ccccc3)c(=O)oc12,2.2%,i
Cc1cc(N(CCO)CCO)nc(NCc2ccccc2)n1,0.0%,i
CCOc1ccccc1NC(=O)C(CC)Sc1nc2ncccc2[nH]1 (centres undefined),-2.2%[57.5 µM],i
Cc1cc(Nc2cccc(C(F)(F)F)c2)nc2ccc(NC(=O)Cc3ccc(Cl)cc3)cc12,-16.8%,35.5µM*
CCCNC(=O)c1cc(-c2ccc(C)s2)nc2ccccc12,-2.7%,i
Cc1nn(-c2ccccc2)c(OC(=O)C(C)C)c1Sc1ccc(Cl)cc1,-21.1%,?
Cc1nn(-c2nc3c(c(=O)n(Cc4c(F)cccc4Cl)c(=O)n3C)n2C)c(C)c1C,-7.8%,i
O=C(COC(=O)C12CC3CC(CC(O)(C3)C1)C2)Nc1ccc([N+](=O)[O-])cc1Cl,4.1%,i
Cc1cc(C)cc(CCCCCCCCCCCC(=O)O)c1,-3.0%,79.4µM*
SMILES,UDG counter,AID inhibitor
COc1cccc(N2CCN(C(=O)c3ccc4c(Cl)c5c(nc4c3)CCCC5)CC2)c1,-12.6%,20µM*
CCOC(=O)c1ccc(NC(=O)COC(=O)c2cn(CC)c3nc(C)ccc3c2=O)cc1,-0.4%,i
Cc1ccc(CNC(=O)c2c[nH]n3c(=O)c(Cc4ccc(F)cc4Cl)c(C)nc23)cc1,-7.2%,70.8µM*
Cc1cccc(Nc2nc3c(c(=O)[nH]c(=O)n3C)n2CC(=O)O)c1C,-1.6%,i
CCc1ccccc1Nc1nn2c(=O)c3ccc(C(=O)NCc4cccs4)cc3nc2s1,-19.1%,31.6µM*
COc1ccc(NC(=O)CSc2nc3ccccc3nc2N2CCOCC2)c(OC)c1,-8.4%,?
COc1ccc2cc([C@H](C)C(=O)NCCc3cccs3)ccc2c1,-9.9%,i
CC(C)C(=O)N(Cc1ccc(-c2cccc(Cl)c2)o1)C1CCS(=O)(=O)C1 (centres undefined),-1.6%,i
CC1Sc2ccc(C(=O)NNC(=O)CSc3cccc4cccnc34)cc2NC1=O (centres undefined),-0.1%,22.4µM*
Cc1ccc(C)c(N2CCN(CCCNC(=O)c3cnn(-c4cccc(Cl)c4)c3C3CCN(C(=O)OC(C)(C)C)CC3)CC2)c1,-20.1%,35.5µM*
CC(=O)C1=C(O)C(=O)NC1c1ccccc1F (centres undefined),6.4%,i
CCc1ccc(C(=O)c2cn(Cc3ccc(F)cc3)c3cc(OC)c(OC)cc3c2=O)cc1,-24.1%,35.5µM*
Cc1nc(-c2ccc(F)cc2)sc1CCNC(=O)c1ccc(C(C)(C)C)cc1,-12.9%,15.8µM*
COc1ccc(CNCCC(c2ccc3c(c2)OCO3)c2ccccc2OC)cc1 (centres undefined),-14.8%,50.1µM*
Cc1cccc(C)c1Nc1c(-c2ccc(Cl)s2)nc2ncccn12,?,44.7µM*
COc1ccc(-n2c(SCc3nc(-c4ccc(C)cc4)no3)nnc2-c2ccccc2)cc1,-5.0%,i
CCOc1ccc(-n2c(SCc3nc(-c4ccccc4C)no3)nnc2-c2ccccc2)cc1,8.0%,i
C=Cc1ccc(Cn2c(=O)n(-c3ccccc3C)c(=O)c3c4c(sc32)CN(C(C)=O)CC4)cc1,-17.6%,?
CCc1ccc(/C=C2\Oc3cc(OS(=O)(=O)c4ccc(OC)cc4)ccc3C2=O)cc1,-3.2%,i
Cc1ccc(CNC(=O)COC(=O)c2ccc3c(c2)NC(=O)CS3)cc1,-3.6%,i
Cc1sc2nc(C(C)Sc3nnnn3C3CC3)[nH]c(=O)c2c1C (centres undefined),-5.4%,i
Cn1nc(C(=O)Nc2ccc(F)cc2F)c2ccccc2c1=O,-2.6%,i
CN1CCN(CCNC(=O)c2cnn(-c3cccc(Cl)c3)c2C2CCN(C(=O)OC(C)(C)C)CC2)CC1,-16.0%,i
CNC(=O)NC(=O)C(C)SC(C)c1c(F)cccc1F (centres undefined),-4.5%,i
CCOc1ccc(CNC(=O)c2sc3ncnc(N(C)C4CCCCC4)c3c2C)cc1,-14.7%,?
SMILES,UDG counter,AID inhibitor
Cc1ccc(Nc2c(-c3c[nH]c4ccccc34)nc3cc(C)ccn23)cc1,79.4µM*,?
O=C(NCc1ccccc1Cl)C(=O)Nc1cccc2[nH]ccc12,-7.7%,i
COc1ccc(-c2noc(CSc3nnc(C)n3-c3ccc(C)cc3)n2)cc1OC,?,i
Cc1ccc(Sc2c(C)nn(-c3ccccc3)c2OC(=O)CC(C)C)cc1,-18.9%,?
CC(C)OC(=O)C1=C(N)OC2=C(C(=O)CC(C)(C)C2)C1c1ccc(Cl)cc1 (centres undefined),2.4%,i
CCOC(=O)N1CCc2c(sc(NCc3ccc(N(C)C)cc3)c2C(=O)Nc2ccc(OC)cc2)C1,-28.7%,50.1µM*
OCC1O[C@H]([S-])[C@H](O)[C@@H](O)[C@@H]1O.[Au+] (some centres undefined),3.3%,25.1µM*
COc1cccc(C2CC(=O)Nc3ccsc32)c1OC (centres undefined),0.8%,i
Cc1nc(-c2ccc(F)cc2)sc1CCNC(=O)c1ccccc1,4.9%,i
Cc1ccc(CN2CCC(CNc3ncnc4onc(-c5ccc(Cl)cc5)c34)CC2)cc1,1.5%,i
COc1ccc(C2=NC(c3ccccc3)=Nc3ccc(C)cc3N2)cc1,79.4µM*,i
CCCn1nc(C(=O)Nc2ncc(Cc3ccc(Cl)cc3)s2)ccc1=O,-5.7%,i
